Screening data (PubChem)
HIF-2a block – inhibitors of HIF-2a. 786-0 RCC cells HIF-2a reporter, luciferase luminescence, overnight. actives 0.72% (n = 360,000). AID 624352. inhibition, % at 18.8 µM;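 active = inhibition of the luminescence signal of 40% or more relative to plate controls, in a single-dose primary screen at 18.75 µM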
Peg3 prom inh – inhibitors of Peg3 promoter; HeLa PEG-Prom luciferase reporter, luminescence, overnight; inhibition, % at 20 µM; actives 1.7% (n = 360,000); AID 588405;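 active = inhibition of at least 50% at 20 µM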
KKLEB cytotox – CF airway cell cytotoxicity counter-screen; activity change (cytotoxicity), % at 5 µM; KKLEB CF airway cells viability, ATPlite luminescence, overnight; stronger effect = lower value; cells stimulated with P. aeruginosa culture filtrate; actives 0.36% (n = 360,000);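 active = corrected activity change at or below -50% at 5 µM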
PPC-1+TRAIL kill – PPC-1 cancer cell killing with TRAIL present. actives 0.41% (n = 220,000). PPC-1 cells + TRAIL, ATPLite viability luminescence. cell killing (% activity), % at 4 µM or 5 µM;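 active = cell killing above 50% in the first pass at 4 µM, then a duplicate retest at 5 µM averaging 50% or more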
CF NFkB inh – cystic fibrosis NF-kB activation inhibition; KKLEB NF-kB-GFP reporter, PAF-induced, GFP fluorescence overnight; inhibition, % at 5 µM; actives 0.86% (n = 360,000);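 active = at least 50% inhibition at 5 µM, scaled per plate between neutral and stimulator controls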;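 note: PAF is a Pseudomonas aeruginosa culture filtrate used as stimulus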
C8 TRAIL sens – caspase-8 TRAIL sensitization; actives 1% (n = 360,000); inhibition (viability loss, TRAIL sensitization), % at 10 µM; NB7+C8 cells + TRAIL, ATPlite viability luminescence;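 active = compounds causing at least 50% loss of cell viability in the single-dose screen, relative to plate controls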
A number is an active result; n = inactive; x = no result given. An excerpt weighted towards active compounds, which were near 3.1% of everything screened.

SMILES | HIF-2a block | Peg3 prom inh | KKLEB cytotox | PPC-1+TRAIL kill | CF NFkB inh | C8 TRAIL sens
COc1ccc(Nc2ncc(C(=O)O)c3ccccc23)cc1 | n | n | n | n | n | n
O=C(CCCN1C(=O)/C(=C/c2cccs2)SC1=S)NNC(=O)c1ccc(F)cc1 | 45.7 | n | n | n | n | n
CC1C(c2ccccc2)N(C)C(c2ccccc2)C(C)C1(O)C#Cc1ccccc1 (stereo not drawn) | n | 61.6 | n | n | n | n
CCC1C(=O)C(C)(C)C(=O)OC1c1ccc([N+](=O)[O-])cc1 (stereo not drawn) | n | n | n | x | n | n
COc1ccc(C(=O)c2ccc(Cl)cc2)cc1 | n | n | n | n | n | n
COc1cc(/C=C/C(=O)c2ccc(NS(=O)(=O)c3ccc(C)cc3)cc2)ccc1OC(F)F | n | n | n | n | n | n
Cc1ccc(NC(=O)c2cc(S(=O)(=O)N3CCc4ccccc43)cn2C)cc1C | n | 52 | n | x | n | n
C#Cc1ccccc1OCCCN1CCC(C(O)(c2ccccc2)c2ccccc2)CC1 | n | x | x | x | x | 93
Nc1nnc(N)c2ccccc12 | n | n | n | n | n | n
Cc1ccc2cc(NC(=O)CC(CC(=O)O)c3ccccc3)ccc2n1 (stereo not drawn) | n | n | n | x | n | n
O=S(=O)(NC1CCCC1)c1cc(F)ccc1F | n | n | n | x | n | n
CCCSc1nc2c(c(=O)[nH]c(=O)n2C)n1Cc1ccc(C)cc1 | n | 55 | n | n | n | n
Cc1cccn2c(=O)c3cc(C(=O)NC4CCCC4)c(=N)n(Cc4ccc(F)cc4)c3nc12 | n | 57.9 | n | x | n | n
CCN1CCC(O)(C#Cc2ccccc2)CC1 | n | n | n | x | n | n
Cc1ccc(-c2cc(-c3ccccc3)nc(N/N=C/c3cccnc3)n2)cc1 | n | n | n | x | n | n
CN1C(=O)/C(=N\OC(=O)c2cccc3ccccc23)c2ccccc21 | n | 74 | n | n | n | n
Cn1c(NCc2ccccc2)nc2c1c(=O)n(Cc1ccc(Br)cc1)c(=O)n2C | n | 51 | n | n | n | n
CN1CCN(c2ccc(NC(=O)c3ccc(-c4ccc(Br)cc4)o3)cc2)CC1 | n | 88.8 | n | n | n | n
O=C(N/N=C/c1cccnc1)c1ccccc1Cl | n | n | n | x | n | n
Cc1ccc(NC(=O)Cn2cnc(C(=O)Nc3ccc(C)c(C)c3)n2)cc1C | n | n | n | x | n | n
Cc1cccc(NC(=O)c2cc(-c3ccc(C)c(C)c3O)n[nH]2)c1 | n | n | n | x | n | n
CC(C)c1nnc(NC(=O)CCS(=O)(=O)Cc2ccccc2)s1 | n | n | n | x | n | n
CC(=O)Nc1ccc(NC(=O)CSc2nnc(NC(=O)c3cccc(F)c3)s2)cc1 | n | n | n | x | n | 53
COc1ccc(-c2nnc(SCC(=O)Nc3sc4c(c3C#N)CCCC4)n2-c2ccccc2)cc1 | n | 53.3 | -73.1 | n | 62.8 | n
